{"source": "PubChem BioAssay AID2061166", "about": "(Soto Lab, Mitchell Center for Alzheimers Disease and …, 2025)", "note": "Calls of active or inactive are those of the source.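 The calls were made as follows: active = mean tau seeding fluorescence area under 1% of vehicle, meaning inhibition above a set limit; inactive = the rest.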"}
{"molecular_target": "Microtubule-associated protein tau (Homo sapiens) (UniProt P10636)", "sequence (P10636 whole entry, looked up)": "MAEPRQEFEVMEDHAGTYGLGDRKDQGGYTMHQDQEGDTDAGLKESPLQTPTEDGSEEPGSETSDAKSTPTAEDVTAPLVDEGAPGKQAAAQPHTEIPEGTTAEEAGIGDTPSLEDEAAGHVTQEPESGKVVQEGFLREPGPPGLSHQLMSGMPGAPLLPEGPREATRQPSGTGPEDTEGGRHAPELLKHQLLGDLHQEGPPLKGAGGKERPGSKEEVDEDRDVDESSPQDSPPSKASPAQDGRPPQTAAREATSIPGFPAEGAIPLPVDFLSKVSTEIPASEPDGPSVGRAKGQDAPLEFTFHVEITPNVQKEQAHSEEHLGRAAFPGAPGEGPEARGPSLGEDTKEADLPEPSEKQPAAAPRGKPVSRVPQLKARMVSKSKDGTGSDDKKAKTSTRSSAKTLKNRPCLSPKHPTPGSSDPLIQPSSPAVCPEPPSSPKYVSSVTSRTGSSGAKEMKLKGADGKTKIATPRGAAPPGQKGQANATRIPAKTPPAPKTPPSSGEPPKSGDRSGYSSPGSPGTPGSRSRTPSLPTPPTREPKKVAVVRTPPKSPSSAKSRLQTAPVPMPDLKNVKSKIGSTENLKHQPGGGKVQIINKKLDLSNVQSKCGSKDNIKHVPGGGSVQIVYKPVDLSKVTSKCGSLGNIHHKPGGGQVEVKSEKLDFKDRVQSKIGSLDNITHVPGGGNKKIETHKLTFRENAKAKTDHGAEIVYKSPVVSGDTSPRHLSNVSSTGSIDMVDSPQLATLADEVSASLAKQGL", "assay": "inhibitors of seeded tau aggregation, primary screen, biochemical, seed amplification, ThT fluorescence (AID 2061166)", "details": "Recombinant tau seeded by AD brain, ThT fluorescence AUC; at 100 µM; stronger effect = higher value"}
{"compound": "CCc1cc2c(cc1N1CCC(N3CCOCC3)CC1)C(C)(C)c1[nH]c3cc(C#N)ccc3c1C2=O", "inhibition": "-7.3% (inactive)"}
{"compound": "CC1(C)CCC2(C(=O)O)CCC3(C)C(=CCC4C5(C)CCC(O)C(C)(CO)C5CCC43C)C2C1", "note": "(configuration not stated)", "inhibition": "65% (inactive)"}
{"compound": "CCC1=CC2CN(C1)Cc1c([nH]c3ccccc13)C(C(=O)OC)(c1cc3c(cc1OC)N(C)C1C(O)(C(=O)OC)C(OC(C)=O)C4(CC)C=CCN5CCC31C54)C2", "note": "(configuration not stated)", "inhibition": "27% (inactive)"}
{"compound": "NC(=O)NO", "inhibition": "-49.7% (inactive)"}
{"compound": "Oc1cc(O)c2c(c1)OC(c1ccc(O)c(O)c1)C(O)C2", "note": "(configuration not stated)", "inhibition": "88.6% (inactive)"}
{"compound": "Cc1ccc(C(C)C)cc1O", "inhibition": "10.5% (inactive)"}
{"compound": "CC(=O)OCC(=O)C1(O)C(C)CC2C3CCC4=CC(=O)C=CC4(C)C3(F)C(O)CC21C", "note": "(configuration not stated)", "inhibition": "46.2% (inactive)"}
{"compound": "CC1OC(OCC2OC(Oc3c(-c4ccc(O)c(O)c4)oc4cc(O)cc(O)c4c3=O)C(O)C(O)C2O)C(O)C(O)C1O", "note": "(configuration not stated)", "inhibition": "28.7% (inactive)"}
{"compound": "CN(C)c1ccc2nc3ccc(=[N+](C)C)cc-3sc2c1", "inhibition": "100% (active)"}
{"compound": "NS(=O)(=O)Cc1noc2ccccc12", "inhibition": "18.2% (inactive)"}
{"compound": "Cn1cnc2c(F)c(Nc3ccc(Br)cc3Cl)c(C(=O)NOCCO)cc21", "inhibition": "-4.66% (inactive)"}
{"compound": "CN(C)CCC=C1c2ccccc2CCc2ccccc21", "inhibition": "13.9% (inactive)"}
{"compound": "O=c1cc(-c2ccccc2)oc2cc(O)c(O)c(O)c12", "inhibition": "97.6% (inactive)"}
{"compound": "Cc1ncc(CO)c(CO)c1O", "note": "(tested in a mixture with another compound)", "inhibition": "21.6% (inactive)"}
{"compound": "CC(OC1OCCN(Cc2n[nH]c(=O)[nH]2)C1c1ccc(F)cc1)c1cc(C(F)(F)F)cc(C(F)(F)F)c1", "note": "(configuration not stated)", "inhibition": "60.4% (inactive)"}
{"compound": "CCCCCCCCc1ccc(CCC(N)(CO)CO)cc1", "inhibition": "59.3% (inactive)"}
{"compound": "NC(=O)c1cn(Cc2c(F)cccc2F)nn1", "inhibition": "-11.5% (inactive)"}
